# Screening data: PubChem, National Center for Advancing Translational Sciences (NCATS)
# Rango release inh: inhibition of RanGTP-driven Rango-importin beta dissociation; Biochemical FRET Rango-importin beta, RanGTP-induced dissociation; O95149+P62826; Potency, µM (series often up to 46.1 µM), inactives show top-dose activity change, negative = inhibition; 0.071% of 340,000 active; note: potency is the fitted concentration of half-maximal effect; % of control where 0% means no effect; nearly all actives have a fitted effect of over 45% in size
#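 Quantitative HTS using a FRET biosensor: 0.1 uM Rango, 0.25 uM importin beta, 0.6 uM Ran, 2 mM GTP, 0.2 uM RCC1 final, PBS with DTT, Tween-20 and BSA. Post-read taken 45 min after Ran addition.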
# Rango-impB inh: inhibitors of Rango-importin beta complex formation; Q14974; Rango CFP/YFP FRET sensor + importin beta, 45 min; Potency, µM (doses to about 92.2 µM), inactives show at the top dose inhibition of complex formation; 0.031% of 340,000 active;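 note: potency is the fitted concentration of half-maximal effect; 0% = DMSO wells and 100% = buffer wells lacking importin beta; nearly all actives have a fitted effect of over 15% in size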
#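 FRET biosensor (snurportin 1 IBB flanked by EYFP and cerulean), 50 nM, with compound 5 min, then 0.125 microM importin beta in PBS, 1 mM DTT, 0.02% Tween-20, 0.1% BSA. CFP/YFP ratio read after 45 min at room temperature; pre-read flags interference.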
# MmCpn inh: blocks the Methanococcus maripaludis chaperonin Mm-Cpn; purified Mm-Cpn ATPase, ADP Transcreener TR-FRET; Potency, µM (top dose mostly 76.9 µM), for inactives: top-dose activity, negative = inhibition, usual class: inhibitors; 0.031% of 330,000 active; active = well fitted inhibition curve with a large enough effect; inconclusive = small, poorly fitted or top-dose-only effect; note: potency is the fitted concentration of half-maximal effect; % is set by controls: 0 for no effect and ±100 for the full control effect; nearly all actives have a fitted effect of over 80% in size
#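 Reaction buffer contained 30 mM Tris pH 7.4, 100 mM KCl, 5 mM MgCl2 and 1 mM DTT. Mm-CPN (25 nM final) hydrolysed 10 uM ATP over 30 min at 37°C; ADP was read by HTRF.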
# KCNH2 3.1 inh: blocks the human KCNH2 3.1 channel isoform; 0.95% of 340,000 active; U2OS KCNH2 3.1, thallium flux FluxOr; active compounds read low; activity change, % (tested at about 1.8 µM);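 active = maximum activity change below -70%; inconclusive = maximum activity change from -70% to -50%; inactive = maximum activity change above -50%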;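 note: thallium influx rate constant from kinetic fluorescence after stimulation buffer; % is set by controls: 0 for no effect and ±100 for the full control effect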
#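 Steps: virus added to U2OS suspension (4 h, RT, dark); medium with 10% FBS added, cells plated, 37 C overnight; FluxOr/Red40 loading buffer 45 min RT; stimulation buffer, 2 min kinetic read; rate constant normalized.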
# CCT modulator: cytosolic chaperonin activity modulation. purified chaperonin ATPase assay, HTRF ADP detection, 30 min. activity change, % (no concentration beside the values), hits read low. 0.3% of 360,000 active. AID 651819; in the data active = activity change below about -30%; note: % is set by controls: 0 for no effect and ±100 for the full control effect
#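 TRiC (40 or 20 nM final, by batch activity) in 30 mM Tris pH 7.4, 100 mM KCl, 5 mM MgCl2, 1 mM DTT was treated with compound at 76 uM single dose, then 10 uM ATP, 30 min at 37 °C. ADP was read by HTRF Transcreener.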
# KCNH2 WT inh: inhibitors of human wildtype KCNH2 potassium channel; U2OS, BacMam KCNH2, thallium flux FluxOr; active compounds read low; Q12809; activity change, % at 1.84 µM; 0.37% of 340,000 active;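 active = maximum activity change below -70%; inconclusive = maximum activity change between -70% and -50%; inactive = maximum activity change above -50%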; note: % is set by controls: 0 for no effect and ±100 for the full control effect
#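 U2OS cells transduced with wild-type KCNH2 virus are loaded with FluxOr dye for 45 min, and thallium flux is measured in kinetic reads before and after stimulation buffer. Rate constants are normalized to DMSO controls.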
# Starred values were filed as active, the others as inactive; ? = inconclusive; . = no result shown. The list is not random: actives were taken first. Their share in the collection is about 1.4%. Unless noted, calls come from the whole dose curve.
SMILES,Rango release inh,Rango-impB inh,MmCpn inh,KCNH2 3.1 inh,CCT modulator,KCNH2 WT inh
c1ccc(CCCN2CCN(CCOC(c3ccccc3)c3ccccc3)CC2)cc1,-12%,1%,.,-117*,-3,?
Clc1ccc2c(c1)C(c1ccccc1Cl)=NCc1nnc(N3CCN(CCSc4ccccc4)CC3)n1-2,2%,-3%,0%,-12,-2,-153*
C=C1[C@@H](OC(C)=O)[C@]23C[C@@H]1[C@@H](OC(C)=O)CC2[C@]12C4C[C@H]3[C@H]1N(CC)C[C@]4(C)CC[C@@H]2O (stereo partly drawn),-3%,0%,.,8,-68*,3
CCOc1ccc2nc(N(CCN(CC)CC)C(=O)c3ccc([N+](=O)[O-])cc3)sc2c1,3%,4%,-2%,6,0,18
Fc1ccc(C(OCCN2CCCC2)c2ccc(Br)cc2)cc1 (stereo not drawn),20%,-1%,-1%,-72*,2,?
CCCCCSc1cc(OC)c(CCN(C)C)cc1OC,2%,1%,4%,-70*,-1,14
COC(=O)[C@@H]1N=C(c2ccc(OC)cc2)O[C@]12C(=O)N(C)c1ccc(Cl)cc12,.,.,.,.,0,.
O=c1cc(C(F)(F)F)c2cc3c4c(c2o1)CCCN4CCC3,?,?,-4%,-109*,0,-72*
O=C(NCC1=C(c2ccc3ccccc3c2)C[C@@H]2CC[C@H]1N2Cc1ccco1)c1ccc([N+](=O)[O-])cc1,.,.,.,-99*,0,-41
CCOC(=O)C1CCN(/C=C2\C(=O)NC(=S)N(CC)C2=O)CC1,8%,0%,-6%,-11,-1,-16
COc1ccccc1N1C(=O)NC(=O)C2(Cc3cc(C)ccc3N(C)C2)C1=O (stereo not drawn),-2%,-1%,0%,0,3,-124*
COc1ccccc1OCC(=O)N1CCCC(N2CCN(c3ccc(F)cc3)CC2)C1 (stereo not drawn),-8%,-2%,-1%,2,-1,19
CCOC(=O)C1CCN(/C=C2/C(=O)NC(=S)N(c3cccc(OC)c3)C2=O)CC1,-1%,-2%,0%,0,-42*,1
O=C1C(Cl)=C(N2CCOCC2)C(=O)N1c1ccccc1F,21%,?,-2%,13,1,3
C#CCN1CCN(c2ccc(F)cc2)CC1,9%,0%,0%,-12,0,3
Fc1ccc(C(OCCN2CCN(CCCc3ccccc3)CC2)c2ccc(F)cc2)cc1,12%,-4%,.,.,.,.
CCOC(=O)c1c(/N=C/C2C(=O)NC(=S)NC2=O)sc2c1CCC2,9.2µM*,?,-1%,-15,2,7
CS(=O)(=O)c1ccc(C2=C(CNC(=O)c3cccs3)[C@H]3CC[C@@H](C2)N3Cc2ccco2)cc1,.,.,.,-94*,-1,-41
O=C(NCC1=C(c2ccc3ccccc3c2)C[C@@H]2CC[C@H]1N2Cc1ccco1)c1ccncc1,.,.,.,-31,0,16
COC(=O)C1=C(c2ccc(Cl)c(C(F)(F)F)c2)C[C@@H]2CC[C@H]1N2C(=O)NCc1cc(C)oc1C(F)(F)F,5%,1%,-1%,-89*,0,-11
O=C1NCCOC(=O)[C@@H](Cc2ccc(F)cc2)CC/C=C/C[C@@H]1CC(=O)N(CCO)Cc1ccccc1,-7%,0%,-3%,2,0,-6
CCN(CC)CCNCC(=O)Nc1ccc(Cl)cc1C(=O)c1ccccc1,2%,-3%,-4%,-95*,1,-87*
Cc1cccc(-n2c(O)c(/C=C3/C(c4ccccc4)=Nc4ccccc43)c(=O)[nH]c2=O)c1,2%,?,-1%,4,-44*,-3
COC(=O)C1=C(c2ccccc2OCc2ccccc2)C[C@@H]2CC[C@H]1N2C(=O)NCc1ccc(Br)cc1,-2%,-5%,-3%,-82*,0,0
CN(Cc1cccc(-c2ccncc2)c1)C(=O)Oc1ccc([N+](=O)[O-])cc1,.,.,.,.,2,.
SMILES,Rango release inh,Rango-impB inh,MmCpn inh,KCNH2 3.1 inh,CCT modulator,KCNH2 WT inh
CCN(CC)S(=O)(=O)c1ccc(C(=O)O)cc1,-8%,?,0%,9,-4,0
CCn1c(SCC(=O)Nc2nncs2)nnc1-c1ccco1,-7%,-2%,-4%,6,0,1
Cc1ccc(OCC(=O)N2CCCC(N3CCN(c4ccc(F)cc4)CC3)C2)cc1 (stereo not drawn),-2%,0%,-2%,-86*,-4,-43
O=P(Oc1ccccc1)(Oc1ccccc1)C(Nc1ccccc1)c1ccccc1 (stereo not drawn),1%,3%,0%,-70*,1,3
Fc1ccc(C(OCCN2CCCC2)c2ccc(F)cc2)cc1,37%,2%,0%,-77*,2,8
CCSC1=NN1c1cc(C)nc(N)n1,14%,-3%,3%,-95*,-1,0
Clc1ccc2c(c1)C(c1ccccc1Cl)=NCc1nnc(N3CCN(CCOc4ccccc4)CC3)n1-2,-11%,-1%,-2%,?,-1,?
CCOC(=O)c1c(/N=C/C2C(=O)NC(=S)NC2=O)sc(C)c1C,.,.,-3%,.,.,.
C=CCNC(=S)N1Cc2ccccc2-n2nncc2C1,.,.,.,17,-1,-120*
c1cc2c(cc1[C@H]1OCC3C1CO[C@@H]3c1ccc3c(c1)OCO3)OCO2 (stereo partly drawn),-3%,-1%,1%,-70*,-1,18
Cc1ccc(OCCSC2=NN2c2cc(C)nc(N)n2)cc1,1%,-2%,1%,-3,0,0
CSCCC(c1nnnn1C(C)(C)C)N1CCC2(CC1)C(=O)NCN2c1ccccc1 (stereo not drawn),.,.,.,.,1,.
COc1ccc(OCC(=O)N2CCCC(N3CCN(c4ccccc4C)CC3)C2)cc1 (stereo not drawn),-13%,0%,2%,-74*,-4,16
C[C@]12CCC(=O)C[C@H]1CC[C@@H]1[C@@H]2CC[C@]2(C)C(=O)CC[C@@H]12,2%,1%,-4%,.,-1,.
O=C(CCCN1CCC(n2c(=O)[nH]c3ccccc32)CC1)c1ccc(F)cc1,-12%,5%,-2%,-71*,-2,-11
CCn1c(COc2cccc3ccccc23)nnc1SCC(N)=O,-9%,-3%,?,15,-1,4
COC(=O)C1=C(c2cccc(OC)c2OC)C[C@@H]2CC[C@H]1N2C(=O)NCCS(C)=O (stereo partly drawn),-16%,-6%,.,6,1,-163*
